Experiment in all cases: DAPPL (digital affinity profiling via proximity ligation, sequencing); 10 mM Tris-HCl pH 7.5, 50 mM NaCl, 1 mM DTT, 4% glycerol, room temperature, 30 min; GST-TFs on glutathione beads, 16-mer random dsDNA library, 0.1% formaldehyde crosslink after washing; high values mean tight binding
Holding throughout (conditions): protein: recombinant; tags: N-terminal GST; dsDNA, one strand shown

One assay deals with T1, ELK1 (Homo sapiens, UniProt P19419 1-428).
T1 sequence: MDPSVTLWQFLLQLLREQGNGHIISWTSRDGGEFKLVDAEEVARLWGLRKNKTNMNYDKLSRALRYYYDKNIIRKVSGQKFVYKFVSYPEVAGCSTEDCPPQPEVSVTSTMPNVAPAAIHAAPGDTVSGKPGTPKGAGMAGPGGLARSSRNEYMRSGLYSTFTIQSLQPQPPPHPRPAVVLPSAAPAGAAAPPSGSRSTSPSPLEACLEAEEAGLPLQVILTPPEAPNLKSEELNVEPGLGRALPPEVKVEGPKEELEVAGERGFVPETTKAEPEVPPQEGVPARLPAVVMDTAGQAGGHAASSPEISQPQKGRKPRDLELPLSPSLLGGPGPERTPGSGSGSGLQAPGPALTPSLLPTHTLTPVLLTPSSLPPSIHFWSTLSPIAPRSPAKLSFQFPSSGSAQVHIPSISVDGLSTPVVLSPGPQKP
The gist of the method: (§1)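 Sequencing on an Illumina NextSeq500 followed washing, crosslinking with 0.1% formaldehyde, proximity ligation (BsaI/T4 ligase, 1 h, 37 °C) and PCR amplification of pools that had been incubated for 30 min at room temperature with 200 nmole of a random double-stranded 16-mer DNA library in Tris/NaCl/DTT/glycerol buffer. Each pool held DNA-barcoded human transcription factors, expressed in yeast as GST fusions and captured on glutathione beads, plus a tag-only sample. Binding signal is a hexamer's read frequency for a factor divided by its frequency in the tag-only sample.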

For a further assay, the target named is T2, GABPA (Homo sapiens, UniProt Q06546 1-454).
T2 sequence: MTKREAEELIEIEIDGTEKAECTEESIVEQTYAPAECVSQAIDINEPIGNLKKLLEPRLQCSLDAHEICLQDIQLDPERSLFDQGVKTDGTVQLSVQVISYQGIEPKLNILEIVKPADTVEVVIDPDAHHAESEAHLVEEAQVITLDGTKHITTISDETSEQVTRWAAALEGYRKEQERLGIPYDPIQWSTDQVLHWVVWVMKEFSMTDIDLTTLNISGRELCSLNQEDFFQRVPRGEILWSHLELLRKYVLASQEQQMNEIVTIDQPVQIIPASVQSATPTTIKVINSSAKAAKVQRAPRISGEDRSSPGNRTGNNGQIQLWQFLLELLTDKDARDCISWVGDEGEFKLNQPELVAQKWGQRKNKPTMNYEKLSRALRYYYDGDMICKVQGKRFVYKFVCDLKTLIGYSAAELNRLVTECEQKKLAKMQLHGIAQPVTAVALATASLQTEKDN
The method, boiled down: as §1

The next assay has as its target ELF1 (Homo sapiens, UniProt P32519 1-619). The method, boiled down: as §1
The target of a further assay is T3, EHF (Homo sapiens, UniProt Q9NZC4 1-300).
T3 sequence: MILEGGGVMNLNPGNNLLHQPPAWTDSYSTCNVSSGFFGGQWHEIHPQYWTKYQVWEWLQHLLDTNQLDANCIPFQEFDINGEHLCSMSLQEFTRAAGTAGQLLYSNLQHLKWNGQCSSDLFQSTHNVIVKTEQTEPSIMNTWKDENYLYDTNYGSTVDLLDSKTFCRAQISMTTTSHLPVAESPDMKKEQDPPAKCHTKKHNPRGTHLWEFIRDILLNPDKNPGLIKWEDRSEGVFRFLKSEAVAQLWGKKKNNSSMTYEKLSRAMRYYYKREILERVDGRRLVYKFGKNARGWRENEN
The gist of the method:
as §1

The target in another assay is SPIB (Homo sapiens, UniProt Q01892 1-262). The gist of the method:
as §1

The target of another assay is T4, ELK3 (Homo sapiens, UniProt P41970 1-407).
T4 sequence: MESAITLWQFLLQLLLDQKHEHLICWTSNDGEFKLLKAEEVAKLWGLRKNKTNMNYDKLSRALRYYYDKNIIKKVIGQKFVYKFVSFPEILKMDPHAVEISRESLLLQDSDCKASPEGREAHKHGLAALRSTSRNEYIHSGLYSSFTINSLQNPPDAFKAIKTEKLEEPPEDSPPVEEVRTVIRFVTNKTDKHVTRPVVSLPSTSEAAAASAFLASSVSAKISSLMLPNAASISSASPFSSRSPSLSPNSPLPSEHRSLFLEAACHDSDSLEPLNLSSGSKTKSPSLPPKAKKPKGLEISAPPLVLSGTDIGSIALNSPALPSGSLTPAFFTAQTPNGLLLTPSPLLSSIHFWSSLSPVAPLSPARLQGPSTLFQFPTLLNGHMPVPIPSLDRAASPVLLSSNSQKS
The gist of the method: as §1

Another assay addresses T5, SPIC (Homo sapiens, UniProt Q8N5J4 1-248).
T5 sequence: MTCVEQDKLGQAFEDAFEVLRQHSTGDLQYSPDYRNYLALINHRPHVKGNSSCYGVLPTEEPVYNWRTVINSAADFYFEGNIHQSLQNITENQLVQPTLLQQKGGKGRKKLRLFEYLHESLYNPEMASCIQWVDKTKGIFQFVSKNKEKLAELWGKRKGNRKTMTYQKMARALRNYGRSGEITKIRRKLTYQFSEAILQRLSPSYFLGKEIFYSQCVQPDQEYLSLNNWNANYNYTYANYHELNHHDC
The gist of the method:
as §1

Another assay addresses ELF4 (Homo sapiens, UniProt Q99607 1-663). The gist of the method: as §1
The next assay deals with T6, ELK4 (Homo sapiens, UniProt P28324-2 1-405).
T6 sequence: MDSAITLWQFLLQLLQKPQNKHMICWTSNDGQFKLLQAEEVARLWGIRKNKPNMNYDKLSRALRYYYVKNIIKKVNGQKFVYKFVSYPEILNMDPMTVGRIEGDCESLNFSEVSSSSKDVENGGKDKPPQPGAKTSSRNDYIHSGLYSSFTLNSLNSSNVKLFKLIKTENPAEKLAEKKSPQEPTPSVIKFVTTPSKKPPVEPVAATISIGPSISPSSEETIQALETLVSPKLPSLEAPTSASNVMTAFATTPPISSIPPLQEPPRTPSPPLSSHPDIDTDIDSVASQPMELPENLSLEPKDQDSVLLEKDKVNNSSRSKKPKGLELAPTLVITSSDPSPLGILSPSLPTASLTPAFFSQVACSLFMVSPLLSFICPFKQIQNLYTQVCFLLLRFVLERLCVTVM
The gist of the method: as §1

Another assay addresses T7, ELF3 (Homo sapiens, UniProt P78545 1-371).
T7 sequence: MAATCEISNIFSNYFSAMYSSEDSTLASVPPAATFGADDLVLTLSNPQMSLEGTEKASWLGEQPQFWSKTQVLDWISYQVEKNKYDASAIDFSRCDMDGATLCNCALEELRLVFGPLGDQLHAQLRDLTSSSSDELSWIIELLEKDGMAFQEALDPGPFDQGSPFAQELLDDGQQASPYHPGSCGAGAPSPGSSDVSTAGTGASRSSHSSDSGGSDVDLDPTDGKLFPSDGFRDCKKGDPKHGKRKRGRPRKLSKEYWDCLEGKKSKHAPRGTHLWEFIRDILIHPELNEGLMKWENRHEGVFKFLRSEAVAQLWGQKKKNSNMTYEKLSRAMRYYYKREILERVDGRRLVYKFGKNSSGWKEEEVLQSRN
The gist of the method:
as §1

A further assay deals with ETV1 (Homo sapiens, UniProt P50549 1-477). The method, boiled down: as §1
A further assay has as its target T8, ETV3L (Homo sapiens, UniProt Q6ZN32 1-361).
T8 sequence: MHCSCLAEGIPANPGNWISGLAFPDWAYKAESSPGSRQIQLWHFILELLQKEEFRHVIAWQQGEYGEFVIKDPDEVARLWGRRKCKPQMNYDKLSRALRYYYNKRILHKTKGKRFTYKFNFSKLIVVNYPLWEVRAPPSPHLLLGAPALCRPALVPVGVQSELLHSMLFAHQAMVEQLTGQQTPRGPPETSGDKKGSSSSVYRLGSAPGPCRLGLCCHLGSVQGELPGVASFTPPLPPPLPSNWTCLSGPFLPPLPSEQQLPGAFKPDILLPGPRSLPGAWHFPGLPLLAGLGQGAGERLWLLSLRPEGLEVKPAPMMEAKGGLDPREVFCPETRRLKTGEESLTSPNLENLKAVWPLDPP
The gist of the method:
as §1

The next assay concerns the target T9, ETS2 (Homo sapiens, UniProt P15036 1-469).
T9 sequence: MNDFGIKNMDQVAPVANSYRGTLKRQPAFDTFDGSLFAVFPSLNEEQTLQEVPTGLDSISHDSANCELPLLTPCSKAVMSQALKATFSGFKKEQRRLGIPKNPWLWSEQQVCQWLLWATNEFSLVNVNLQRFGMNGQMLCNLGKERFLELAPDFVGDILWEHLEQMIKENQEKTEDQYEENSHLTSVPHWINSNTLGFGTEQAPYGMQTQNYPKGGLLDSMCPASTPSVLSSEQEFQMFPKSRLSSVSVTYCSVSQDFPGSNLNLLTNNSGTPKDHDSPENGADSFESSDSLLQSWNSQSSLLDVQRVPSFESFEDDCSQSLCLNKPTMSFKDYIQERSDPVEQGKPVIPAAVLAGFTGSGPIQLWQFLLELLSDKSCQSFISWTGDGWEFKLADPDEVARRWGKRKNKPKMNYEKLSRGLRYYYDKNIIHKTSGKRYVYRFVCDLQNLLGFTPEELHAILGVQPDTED
The gist of the method:
as §1

The target of another assay is T10, SPDEF (Homo sapiens, UniProt O95238 1-335).
T10 sequence: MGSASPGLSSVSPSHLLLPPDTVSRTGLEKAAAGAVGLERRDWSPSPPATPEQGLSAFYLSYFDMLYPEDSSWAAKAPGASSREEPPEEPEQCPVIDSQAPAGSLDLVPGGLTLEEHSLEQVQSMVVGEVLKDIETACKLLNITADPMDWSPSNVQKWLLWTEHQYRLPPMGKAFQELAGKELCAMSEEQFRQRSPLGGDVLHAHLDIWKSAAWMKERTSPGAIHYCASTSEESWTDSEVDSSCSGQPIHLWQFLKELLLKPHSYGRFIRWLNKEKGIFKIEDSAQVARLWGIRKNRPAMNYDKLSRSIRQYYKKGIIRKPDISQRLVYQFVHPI
The gist of the method:
as §1

The target in the next assay is T11, ETV7 (Homo sapiens, UniProt Q9Y603 1-341).
T11 sequence: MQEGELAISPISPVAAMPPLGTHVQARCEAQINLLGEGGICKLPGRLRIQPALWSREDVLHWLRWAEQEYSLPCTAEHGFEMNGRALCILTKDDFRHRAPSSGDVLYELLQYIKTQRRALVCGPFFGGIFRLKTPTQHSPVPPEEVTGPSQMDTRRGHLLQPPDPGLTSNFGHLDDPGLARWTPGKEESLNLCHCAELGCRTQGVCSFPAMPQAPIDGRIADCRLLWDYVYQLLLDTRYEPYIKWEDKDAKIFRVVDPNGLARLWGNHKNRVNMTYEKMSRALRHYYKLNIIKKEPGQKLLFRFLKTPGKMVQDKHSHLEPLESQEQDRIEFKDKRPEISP
The method, boiled down: as §1

The target of the next assay is T12, ETV3 (Homo sapiens, UniProt P41162-2 1-143).
T12 sequence: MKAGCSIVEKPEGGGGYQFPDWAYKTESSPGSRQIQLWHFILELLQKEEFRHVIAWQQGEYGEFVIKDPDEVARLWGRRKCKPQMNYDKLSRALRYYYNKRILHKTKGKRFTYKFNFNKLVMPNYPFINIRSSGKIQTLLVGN
The gist of the method:
as §1

The target of a further assay is ETV6 (Homo sapiens, UniProt P41212 1-452). The method, boiled down:
as §1

Sequence of ETV6 (P41212 whole entry): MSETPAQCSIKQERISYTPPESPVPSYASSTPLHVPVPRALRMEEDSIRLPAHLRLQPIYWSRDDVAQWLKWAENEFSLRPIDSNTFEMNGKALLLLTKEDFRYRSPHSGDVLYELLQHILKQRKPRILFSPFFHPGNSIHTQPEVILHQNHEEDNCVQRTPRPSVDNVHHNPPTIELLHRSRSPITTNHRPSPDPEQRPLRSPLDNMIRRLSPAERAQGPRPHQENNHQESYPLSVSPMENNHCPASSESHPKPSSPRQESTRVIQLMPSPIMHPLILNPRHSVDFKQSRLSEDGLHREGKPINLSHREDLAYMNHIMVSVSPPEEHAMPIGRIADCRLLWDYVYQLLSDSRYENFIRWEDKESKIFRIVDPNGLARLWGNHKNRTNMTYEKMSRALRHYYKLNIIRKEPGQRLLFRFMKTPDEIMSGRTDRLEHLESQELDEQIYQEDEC
Sequence of ELF4 (Q99607 whole entry): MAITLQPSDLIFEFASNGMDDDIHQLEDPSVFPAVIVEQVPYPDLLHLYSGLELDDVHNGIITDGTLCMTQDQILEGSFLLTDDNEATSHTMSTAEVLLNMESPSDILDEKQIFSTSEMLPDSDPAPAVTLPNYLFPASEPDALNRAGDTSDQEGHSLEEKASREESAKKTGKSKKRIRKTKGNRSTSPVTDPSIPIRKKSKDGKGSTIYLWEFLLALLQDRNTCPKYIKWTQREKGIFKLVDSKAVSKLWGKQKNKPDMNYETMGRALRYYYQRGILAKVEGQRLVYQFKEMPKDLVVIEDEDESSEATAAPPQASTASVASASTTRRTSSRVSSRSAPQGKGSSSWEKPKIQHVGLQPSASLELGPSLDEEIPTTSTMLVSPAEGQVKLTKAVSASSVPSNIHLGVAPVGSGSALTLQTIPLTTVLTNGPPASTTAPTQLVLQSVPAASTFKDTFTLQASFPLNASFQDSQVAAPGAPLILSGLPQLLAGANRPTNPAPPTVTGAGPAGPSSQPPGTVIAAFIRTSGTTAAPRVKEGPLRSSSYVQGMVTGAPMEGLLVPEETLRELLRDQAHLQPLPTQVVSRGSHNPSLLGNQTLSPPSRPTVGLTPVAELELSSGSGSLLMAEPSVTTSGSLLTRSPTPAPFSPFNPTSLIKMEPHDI
Sequence of ETV1 (P50549 whole entry): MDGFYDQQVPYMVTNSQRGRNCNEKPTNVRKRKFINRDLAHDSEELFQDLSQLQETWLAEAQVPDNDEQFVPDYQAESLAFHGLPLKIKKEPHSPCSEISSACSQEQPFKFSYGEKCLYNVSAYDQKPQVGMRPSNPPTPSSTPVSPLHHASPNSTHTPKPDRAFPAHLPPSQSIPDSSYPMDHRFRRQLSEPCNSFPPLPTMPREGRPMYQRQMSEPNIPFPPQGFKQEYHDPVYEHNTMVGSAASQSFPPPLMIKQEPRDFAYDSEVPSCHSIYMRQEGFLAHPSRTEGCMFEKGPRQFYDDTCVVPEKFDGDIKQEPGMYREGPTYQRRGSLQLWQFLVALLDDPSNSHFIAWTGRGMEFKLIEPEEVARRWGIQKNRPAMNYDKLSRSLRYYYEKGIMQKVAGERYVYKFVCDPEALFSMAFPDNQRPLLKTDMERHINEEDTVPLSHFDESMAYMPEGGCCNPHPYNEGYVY
Sequence of SPIB (Q01892 whole entry): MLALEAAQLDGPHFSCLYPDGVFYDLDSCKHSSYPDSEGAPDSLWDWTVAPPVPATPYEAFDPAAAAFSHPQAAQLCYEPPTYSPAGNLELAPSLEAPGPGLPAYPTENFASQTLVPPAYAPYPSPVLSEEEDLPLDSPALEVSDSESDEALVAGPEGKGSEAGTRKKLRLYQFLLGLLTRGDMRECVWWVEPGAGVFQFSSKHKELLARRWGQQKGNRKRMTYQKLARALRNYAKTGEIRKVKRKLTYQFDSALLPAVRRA
Sequence of ELF1 (P32519 whole entry): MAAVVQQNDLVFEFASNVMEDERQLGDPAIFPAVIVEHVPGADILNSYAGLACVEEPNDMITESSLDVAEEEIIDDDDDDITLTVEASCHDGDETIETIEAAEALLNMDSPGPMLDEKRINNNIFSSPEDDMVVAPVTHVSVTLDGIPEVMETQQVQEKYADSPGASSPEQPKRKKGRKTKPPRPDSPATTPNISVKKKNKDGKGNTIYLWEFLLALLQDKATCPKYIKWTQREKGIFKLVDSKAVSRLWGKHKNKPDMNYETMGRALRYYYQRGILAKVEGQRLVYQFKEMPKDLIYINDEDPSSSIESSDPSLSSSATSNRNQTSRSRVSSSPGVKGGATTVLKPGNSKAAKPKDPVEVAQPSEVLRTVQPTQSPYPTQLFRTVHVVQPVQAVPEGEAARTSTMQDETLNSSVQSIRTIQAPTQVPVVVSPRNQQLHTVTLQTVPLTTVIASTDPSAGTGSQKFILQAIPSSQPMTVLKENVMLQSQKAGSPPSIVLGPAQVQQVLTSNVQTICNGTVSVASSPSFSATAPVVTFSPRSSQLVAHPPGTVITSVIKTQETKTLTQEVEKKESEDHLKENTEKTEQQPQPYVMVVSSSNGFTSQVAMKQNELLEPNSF

Take TAGATA: the binding signal with ELK1 is 1.03 fold enrichment (6-mer frequency, TF over GST control); with GABPA, 1.1 fold enrichment (6-mer frequency, TF over GST control); with ELF1 it was 1.06 fold enrichment (6-mer frequency, TF over GST control); in the assay with EHF, 1.06 fold enrichment (6-mer frequency, TF over GST control); with SPIB, 1.05 fold enrichment (6-mer frequency, TF over GST control); in the assay with ELK3, 1.02 fold enrichment (6-mer frequency, TF over GST control). The binding signal is 1.17 fold enrichment (6-mer frequency, TF over GST control) in the assay with SPIC; 1.07 fold enrichment (6-mer frequency, TF over GST control) in the assay with ELF4; 1.08 fold enrichment (6-mer frequency, TF over GST control) in the assay with ELK4; 1.08 fold enrichment (6-mer frequency, TF over GST control) with ELF3; 1.06 fold enrichment (6-mer frequency, TF over GST control) in the assay with ETV1; 1.12 fold enrichment (6-mer frequency, TF over GST control) with ETV3L. Besides, the binding signal is 1.05 fold enrichment (6-mer frequency, TF over GST control) with ETS2; 1.06 fold enrichment (6-mer frequency, TF over GST control) with SPDEF; 1.02 fold enrichment (6-mer frequency, TF over GST control) with ETV7; 1.01 fold enrichment (6-mer frequency, TF over GST control) with ETV3; 1.01 fold enrichment (6-mer frequency, TF over GST control) with ETV6.

The record behind these values is publication PMC7862700, “An all-to-all approach to the identification of sequence-specific readers for epigenetic DNA modifications on cytosine”.
